# Laboratory results from PubChem BioAssay (NCI).
# The panel holds about 83,000 compounds, 20% with a hit somewhere; the sample as a whole holds those more often.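 How to read the values: 0–100, growth inhibition (40 = 60% inhibited); 0, no net growth; -100 to 0, cell death (-40 = 40% of starting cells died; -100 = all dead).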 Unmarked numbers belong to inactive results. Active and inactive are the calls of the source. Rule for the calls: active = growth percent below 10; inactive = the rest.
# Tests used:
# Assay in all cases: NCI-60 one-dose screen, 48 h (100 = growth as untreated, 0 = no growth, -100 = all killed)
# Settings in all cases: 10 µM unless noted
# BT-549 breast = tested on: BT-549 breast
# MDA-MB-435 melanoma = tested on: MDA-MB-435 melanoma
# SW-620 colon = tested on: SW-620 colon
# MCF7 breast = tested on: MCF7 breast
# HCT-116 colon = tested on: HCT-116 colon
# HCC-2998 colon = tested on: HCC-2998 colon
# KM12 colon = tested on: KM12 colon
Structure (SMILES),growth (BT-549 breast),growth (MDA-MB-435 melanoma),growth (SW-620 colon),growth (MCF7 breast),growth (HCT-116 colon),growth (HCC-2998 colon),growth (KM12 colon)
c1ccc(-n2nnnc2-c2cccc3ccccc23)cc1,29.5%,-10.5% (active),20.8%,19.8%,14.9%,23.5%,31.3%
COC(=O)[C@]1(CCSC)N[C@H](c2cn(-c3ccccc3)nc2C)[C@@H]2C(=O)N(c3ccc(C)cc3)C(=O)[C@@H]21,82.8%,105%,106%,102%,92.5%,96.4%,104%
Oc1ccc(-c2nn(-c3ccccc3)cc2-c2nc3ccccc3s2)cc1,103%,102%,99.6%,50.4%,88.8%,102%,82.8%
ClC1=C(Cl)C(Cl)=C(Cl)C1=C/C=C/c1ccccc1,-12.6% (active),-28.5% (active),-55.2% (active),-19.6% (active),-98% (active),-93.3% (active),-77.8% (active)
CCCCCCCCSc1ncnc2c1ncn2CO,84.6%,82.6%,93.8%,75.7%,66.8%,109%,88.2%
O=C1Nc2ccc(F)cc2/C1=C/c1nc(-c2ccc(F)cc2)n2ccccc12,96.8%,85%,80.1%,85.6%,91.1%,108%,87.6%
COC(=O)C[C@@H]1CC=CC(=O)/C1=C(O)/C=C/c1ccccc1,-36.3% (active),-32.1% (active),-81.7% (active),-3.08% (active),-92.2% (active),-95.1% (active),-76.3% (active)
Cc1cc(NC(=O)Nc2cccc3ccccc23)no1,79.9%,101%,109%,84%,95%,104%,112%
COc1ccc2c(c1)C(=O)/C(=C/c1cccc(OCC(=O)c3ccccc3)c1)CC2,39.2%,41.1%,66%,48.7%,72.1%,96.4%,91.5%
CCC1=C(c2ccc(OC)cc2)C(C)(C)Oc2cc(O)c(CN3CCCC3)cc21,65.7%,70.9%,89.7%,89.7%,46.9%,18.1%,81.1%
COC(=O)[C@]12CC[C@@H](C)[C@H](C)[C@@H]1C1=CC[C@@H]3[C@@]4(C)C=C(O)C(=O)[C@@]5(C)COC(=C54)C[C@@]3(C)[C@]1(C)CC2,-66.6% (active),-60.9% (active),-65.6% (active),-70.5% (active),-86.4% (active),-83.3% (active),-74.2% (active)
COc1cccc2c1O/C(=C\c1c([N+](=O)[O-])ncn1C)C2=O,98%,91.6%,105%,88.4%,83.3%,105%,105%
O[C@@H]1Cc2ccc3ccccc3c2N[C@H](c2ccoc2)C1,106%,107%,112%,94.5%,105%,113%,106%
COc1ncc(-c2ccc3nccc(C#CCN4CCN(S(C)(=O)=O)CC4)c3c2)cc1NS(=O)(=O)c1ccc(F)cc1F,-17.6% (active),-23% (active),0.433% (active),6.88% (active),-10.4% (active),-37% (active),-57.2% (active)
COc1ccc(/C=C2\NC(=S)NC2=O)cc1,105%,110%,105%,99.9%,99.4%,117%,101%
COc1cc(Oc2cc(-c3cccnc3)ccc2NC(=O)Nc2ccc(F)cc2F)cc(OC)c1OC,103%,109%,104%,94.2%,97.8%,106%,108%
Cc1nn(-c2ccccc2)c2nc(Cl)c(/C=C/C(=O)c3ccccc3)c(-c3ccccc3)c12,87.9%,103%,112%,96.1%,95.5%,103%,106%
CCN1C[C@@H](C)n2c(c(O)c3c(=O)n(Cc4ccc(F)c(Cl)c4)nc(C(=O)NC)c32)C1=O,9.6% (active),27.4%,21.1%,53.6%,16.3%,14.7%,21%

Structure (SMILES),growth (BT-549 breast),growth (MDA-MB-435 melanoma),growth (SW-620 colon),growth (MCF7 breast),growth (HCT-116 colon),growth (HCC-2998 colon),growth (KM12 colon)
C=Cc1nn2c(CCC(=O)c3nc4ccccc4[nH]3)nnc2s1,95.4%,100%,102%,93.8%,98.5%,98%,97.7%
CC/C(=C\c1ccc(N(C)C)cc1)c1nc2ccccc2c(=O)[nH]1,60.3%,108%,120%,98.2%,108%,93%,119%
Cn1cc(-c2csc(-c3c[nH]c4ncccc34)n2)c2cc(Br)cnc21,45.5%,33.8%,39.2%,35%,5.99% (active),64.2%,63.1%
CC(=O)Oc1ccc(C2OC(c3ccc4ccccc4c3OC(C)=O)=NN2C(C)=O)c(OC(C)=O)c1 (configuration not stated),31%,33.6%,32%,15.6%,20.6%,29.9%,19.7%
COc1ccc(OC)c(/C=C/c2nc(=S)n(-c3ccc(Cl)cc3)[nH]2)c1,67.2%,-10.3% (active),50.4%,32%,29.6%,45.6%,40.9%
Cc1cc2c(cc1[N+](=O)[O-])NC(CNC(C)C)CC2 (configuration not stated),102%,107%,111%,105%,96.2%,86.6%,107%
c1cnc2ccc3ncccc3c2c1,108%,129%,100%,92%,95.7%,124%,110%
COc1ccc(-c2csc(NC(=O)c3cc(OC)c(OC)c(OC)c3)n2)cc1,106%,96.4%,102%,98.3%,106%,112%,108%
[O-]/[N+](=C\C=C\c1ccccc1)c1ccccc1,109%,108%,104%,96.3%,102%,103%,100%
O=C(/C=C/c1ccc(O)c(O)c1)N1CCN(c2ccc(Cl)cc2)CC1,56.9%,67.9%,64%,74.9%,55.7%,82.9%,73.5%
Cn1cc(-c2nc(-c3c[nH]c4ncccc34)cs2)c2cccnc21,64.7%,5.79% (active),60.4%,59%,41.7%,76.1%,52.1%
O=C1NCN(CCO)CN1,75.9%,97.1%,102%,94.1%,106%,100%,108%
Cc1nn(-c2ccc(Cl)cc2)c2nc3c(nc12)c(=O)oc1ccccc13,89.8%,106%,104%,99.1%,105%,98.2%,112%
c1csc([C@@H]2C[C@@H]3Cc4ccc5ccccc5c4N2O3)c1,112%,87.1%,98.5%,99.8%,101%,105%,103%
CCC(O)C(C)(C)C (configuration not stated),108%,105%,101%,113%,106%,106%,113%
CCC(c1ccccc1)c1noc(CCN(CC)CC)n1 (configuration not stated),84.6%,110%,120%,86.5%,92%,106%,105%
COc1ccc(OC)c2c1[nH]c(=O)c1c3ccccc3cn21,-11.6% (active),-97.9% (active),-59.8% (active),-78.5% (active),-71.5% (active),-77.4% (active),-52.6% (active)
CC(=O)n1c2ccccc2c2ccccc21,119%,106%,106%,104%,102%,96.1%,114%
